Our source for the INHIBITION values is ChEMBL document CHEMBL4513216, “Probing the Open Global Health Chemical Diversity Library for Multistage-Active Starting Points for Next-Generation Antimalarials” (ACS Infect Dis, 2020).

In all, about 69,000 compounds went through this assay and about 8,600 (12%) showed an effect of 50% or more. The list comes from a sample in which strong results are over-represented; it also holds similar structures and randomly drawn compounds.

The assay concerns Plasmodium berghei. Briefly: Screen against P. berghei liver stage (PbLuc), transformed with Luciferase, at 10uM. The class given is functional, HepG2. The conditions noted are these: tested at 10 uM.
Turning to `Nc1cc(CCC2CN(Cc3cccc(C(=O)O)c3)CCO2)ccn1` (stereo unspecified), the INHIBITION is listed as 45.6%.
Then `CCN(C(=O)c1ccc(-n2ncc(C#N)c2N)cc1)C1CCCC1`, with 25.1%; and `Cc1cnc2n1CCN(C)C21CCN(CC2CC2)CC1`, with 12.1%.
As to `Cc1csc(N2CCN(C(=O)C(C)n3cncn3)CC2)n1` (stereo unspecified), the INHIBITION turned out to be 60.5%.
Then `COCCN(C)C(=O)c1cc2c(s1)CCN2C(=O)C1CC1`, with 37.5%; and `c1cc(CN2CCOCC3(C2)CN(Cc2nccs2)CCO3)ccn1` (stereo unspecified), with 34.4%.
Then `CC(C)c1cc(NC(=O)CNC2CCc3nc(C(C)C)nn3C2)on1` (stereo unspecified), with 35.7%; and `CC(C#N)CN(C)C(=O)CCNC(=O)C(C)(C)C` (stereo unspecified), with -6.91%; and `Cc1ccc(C(NC(=O)CN2CCc3cncnc3C2)C2CC2)cc1` (stereo unspecified), with 34.2%.
Consider `CS(=O)(=O)N1CCC2(CCN(C(=O)c3cccnc3)CC2)C1`, for which the INHIBITION is 58.8%.
For `c1csc(CN2CCC3(CC2)COCCN3CC2CC2)n1`, the INHIBITION is 50.7%.
On to `CC(=O)N1CC=C(n2c(=O)[nH]c3ccccc32)CC1`, for which the INHIBITION was found to be 21.4%.
Then `O=c1c(NCCNCCO)c(N2CCN(c3ccccc3)CC2)c1=O`, with 55.5%; and `COCc1noc(C2(c3ccc(F)cc3)CCOCC2)n1`, with 15.1%.
Then `Cc1cc(CNC(=O)N2CCN(c3nc(C)c(C)s3)CC2)no1`, with 42.6%.
Then `CCO[C@H]1CN(C)C[C@@H]1NC(=O)c1cc(C)nc2ccc(C)cc12`, with 28.4%; and `Cc1ccc(C)c2c(C)c(C(=O)NCCCn3ccnn3)[nH]c12`, with 47.2%.
For the compound `Cc1cnn(CC2CCCCN2C(=O)c2ccc3c(c2)COC3)c1` (stereo unspecified), the INHIBITION came out at -18%.
For `N#Cc1ccc(N2CCCC3(CCC(=O)N3CC3CC3)CC2)nc1` (stereo unspecified), the INHIBITION is reported as 56.6%.
Turning to `COc1c(C2CCCN2Cc2cn3ccsc3n2)c(C)nn1C` (stereo unspecified), the INHIBITION was 65.6%.
Take `CCS(=O)(=O)NCc1nc(C)cc(N2CCCCC2)n1`: the INHIBITION was found to be 75.2%.
Turning to `Cc1noc(C)c1CCC(=O)NCCc1cccs1`, the INHIBITION was found to be -1.99%.
Take `CN(Cc1nccn1C)C1CCCN(CCCc2ccccc2)C1` (stereo unspecified): the INHIBITION is 43.7%.
In the case of `COC(=O)C(C)N1CCCc2cc(OC)ccc2C1` (stereo unspecified), the INHIBITION was found to be 59.2%.
Take `O=c1[nH]ccn1CCCN1CC=C(c2cnn(-c3ccccc3)c2)CC1`: the INHIBITION amounted to -95.3%.
Then `CN(C)C[C@H]1OC[C@@H]2CN(C(=O)NCc3cccnc3)CC[C@@H]21`, with 5.63%; and `CCC(C)N(CCOC)Cc1nc2c(cnn2C)c(=O)[nH]1` (stereo unspecified), with 14.22%; and `Cc1ccccc1CN(Cc1ccc(S(C)(=O)=O)cc1)CC(C)C`, with 78.9%.
Then `CCN(CC)S(=O)(=O)NCC1COc2ccccc2O1` (stereo unspecified), with 36.9%.
Then `CSc1ccc(-c2nc(CN3CCC(NC(C)=O)CC3)c(C)o2)cc1`, with 5.51%.
On to `O=C(CCn1cnc2cc(F)c(F)cc21)N1CCN2CCCCC2C1` (stereo unspecified), for which the INHIBITION is recorded as 23.4%.
Then `Cc1ccc(CN2CCC3(CCCN3S(C)(=O)=O)CC2)s1`, with 25.8%.
Then `Cc1nn(C)c(N2CCOCC2)c1CNCc1ccoc1C`, with -29.8%; and `O=C(NC1CC1)c1ccn(COc2c(Cl)cccc2Cl)n1`, with 43.3%; and `COc1cccc(-c2nc(C)c(C(=O)N[C@H](CO)CC(C)C)s2)c1`, with -23.7%.
Then `Cc1cc(-c2cc(C3CCOC3)c(C#N)c(N)n2)ccc1Cl` (stereo unspecified), with 23.9%.
On to `O=C1N[C@H]2OCCC[C@H]2[C@H](c2ccccc2)N1`, for which the INHIBITION was 52.2%.
Then `Cc1ccc(CN2CC[C@H]3O[C@@H](C(=O)N4CCCO4)CC[C@H]32)s1`, with 66.9%; and `CNC(=O)C1(c2cnccn2)CCCN1C(=O)c1ccccc1C` (stereo unspecified), with 30.4%.
Then `CN1CCCc2cc(CNC(=O)c3ccncc3)ccc21`, with 63.9%.
Then `Cn1cc(CN2CCC3(CC2)CC(c2ccncc2)C(=O)N3)cn1` (stereo unspecified), with 36.4%; and `Cc1ccccc1N1CCCN(C(=O)CCc2ccncc2)CC1`, with 26.9%; and `Cc1cnc(N2CC3(CCN(C(=O)c4cccnc4)C3)C2)nc1`, with 22.2%.
On to `CCC1=N[C@@]2(CC[C@@H]3CN(Cc4ccccc4F)C[C@@H]32)C(=O)N1`, for which the INHIBITION was 10.5%.
Then `Cc1nc2c(c(NCC(c3cccnc3)N3CCOCC3)n1)CCNC2` (stereo unspecified), with 18.2%.
Then `CN1CCN(C(=O)c2ccc(=O)n(C)c2)c2ccccc21`, with 50.4%; and `c1cnc(-c2nc(CNC3CCc4ncnn4C3)cs2)nc1` (stereo unspecified), with -25.75%; and `CCc1ncncc1C(=O)N1CCN(Cc2cscn2)CC1`, with 15.5%.
Then `CC(C)(CNc1cccc(Cl)c1)NC(=O)C1CCCN(CC(N)=O)C1` (stereo unspecified), with 69.9%; and `Cn1ccc2c(-c3cc(N4CCOCC4)ncn3)ccnc21`, with -3.96%.
With `c1ccc(COc2ccccc2CNC2CCc3ncnn3C2)cc1` (stereo unspecified), the INHIBITION is 26.9%.
Then `Cc1cc(F)c2c(c1)CCCN2S(=O)(=O)c1ncn(C)c1Cl`, with 33.7%; and `CNC(=O)[C@@H]1C[C@H]2CN(C(=O)c3ccco3)C[C@H]2N1C`, with 7.84%; and `Cc1nc(CNC(=O)N2CCN(c3ccc(Cl)cn3)CC2)sc1C`, with 54.3%.
Then `O=C(c1cnccn1)N1CC2(CCN(Cc3ccsc3)C2)C1`, with 23.3%; and `O=C(Cc1ccc(F)cc1)NCCNc1cc(N2CCCC2)cnn1`, with 34.6%; and `C1CC(CN2CCOCC3(CCN(C4CCOCC4)C3)C2)CCO1` (stereo unspecified), with 40.9%.
Then `Cc1cc2c(=O)n3c(nc2s1)CCN(C(=O)c1ccnn1C)CC3`, with -16.5%; and `COc1ccc(C2c3c(n[nH]c3C)N=C3COC(=O)C32)cc1OC` (stereo unspecified), with -2.37%; and `CC(=O)N(Cc1ncc(C)o1)C1CCN(Cc2cccnc2)C1` (stereo unspecified), with 31.9%.
Regarding `O=C(NCc1ccc(CO)cc1)C1CCOc2ccccc2C1` (stereo unspecified), the INHIBITION was determined as 5.91%.
Then `CC(=O)N1CCCN(C(=O)NC(C)c2csc3ccccc23)CC1` (stereo unspecified), with 21.8%; and `Cc1nn(C)c2nc(N3CCNC(=O)C3Cc3ccccc3)sc12` (stereo unspecified), with 32.3%.
Then `CCc1ccc(S(=O)(=O)NCCOc2ccc3nnc(C)n3n2)s1`, with 31%; and `FC(F)(F)c1cc(NCCCn2cccn2)nc(-c2cccnc2)n1`, with 15.1%; and `Cc1nc(CN(Cc2ccncc2)C2CCN(C)CC2)cs1`, with 8.46%.
With `O=c1cccnn1CC1CN(CC2CCCC2)Cc2nccn2C1` (stereo unspecified), the INHIBITION is recorded as -23.1%.
Then `CN(C)c1cc(CNc2ccc(S(=O)(=O)C(C)(C)C)nc2)ccn1`, with -1.35%; and `O=C(COCc1ccccc1Cl)N1CCN(c2ncccn2)CC1`, with -133%; and `CC(=O)Nc1ccc(CN2C[C@@H]3CC[C@H]2CN(c2ncccn2)C3)cc1`, with -8%.
Then `CCOC(=O)CN1CCC2(CCCN(CCOc3ccccc3)C2)C1` (stereo unspecified), with 21.1%; and `COC[C@]12COC[C@H]1CN(Cc1cc(OC)cc(OC)c1)C2`, with 35.8%; and `c1ccc2sc(N3CCC4(CCCN4Cc4ncc[nH]4)CC3)nc2c1`, with 51.6%.
Then `O=C([C@H]1COC[C@H]2CN(CC3CCCC3)C[C@H]21)N1CCOCC1`, with 11.3%.
`CCSCc1nc(O)c2nnn(C3CCN(Cc4ccco4)CC3)c2n1`: the INHIBITION was 32.5%.
Then `Cc1cccc(CN2CCCCC2c2n[nH]cc2-c2cc(C)no2)c1` (stereo unspecified), with 31.3%; and `Cc1nc(C)c(C(=O)N2CCc3nc4sc(C)cc4c(=O)n3CC2)o1`, with -12.9%.
Turning to `COc1cc(-n2cccc2)c(Cl)cc1C(=O)NS(C)(=O)=O`, the INHIBITION is recorded as 23.7%.
Then `O=C(NCCCn1ccnc1)NCC(c1ccco1)N1CCCCC1` (stereo unspecified), with -67.3%; and `CC(C)OCCCNC(=O)CN1CCN(c2nccs2)C(C)C1` (stereo unspecified), with -27.5%; and `O=C(COC[C@H]1CC[C@H]2[C@H](CCN2c2ccccn2)O1)N1CCCC1`, with -37.4%.
Then `O=C(OCc1ccccc1)c1cccc(NC(=O)C2COCCO2)c1` (stereo unspecified), with 7.44%.
Then `Cc1cc(CC2COc3ccccc3C2)cnc1N` (stereo unspecified), with 75.1%.
`Cc1cncc(CN2C[C@@H](O)[C@H](Oc3ccccc3)C2)c1`: the INHIBITION came to 51.5%.
Then `COCCN(C)C(C)c1cccc(S(N)(=O)=O)c1` (stereo unspecified), with -29.8%; and `CCC(=O)Nc1nnc2n(Cc3cccc(OC)c3)[nH]c(C)c1-2`, with -31%; and `Fc1ccccc1Oc1nccnc1C1CCCN(C2CCOCC2)C1` (stereo unspecified), with -3.02%.
Then `CCc1noc(C2CCCCN2C(=O)c2ccccc2)n1` (stereo unspecified), with -45%; and `COc1ccc(-c2csc(N)c2C#N)cc1OC`, with 1.58%.
Then `CN(C)c1nccc(N(C)Cc2nc3ccccc3n2C)n1`, with 55.5%; and `CN1CCOCC12CCN(c1nncs1)CC2`, with -7.24%; and `CCN1CCN(c2ccc(NC(=O)CC(C)C)c(C)c2)CC1`, with 35.7%.
Take `COc1ccc(-c2csc(N)c2C#N)cc1`: the INHIBITION is listed as 40.9%.
Then `CCc1nnc(CN2CCC(N3CCN(CC)C3=O)CC2)o1`, with -27.8%.
Then `Cc1cc(C)nc(C2(C)CCCN2CCO)n1` (stereo unspecified), with -4.6%; and `CN(C)CCN(C)c1ccc(-c2nc(COc3ccccc3)no2)cn1`, with 41.3%; and `CN(C)c1cc(C2CCCN(S(=O)(=O)c3cn[nH]c3)C2)ccn1` (stereo unspecified), with 85.7%.
Then `CS(=O)(=O)CCn1ccc(NC(=O)Cc2ccccc2F)n1`, with 21.2%.
Consider `CNC(=O)NCC(CO)Cc1ccccc1OC(F)(F)F` (stereo unspecified), for which the INHIBITION is 16%.
Then `O=C(CN1CC(c2nc(C3CC3)no2)C1)N1CCOCC1`, with 29.7%.
Then `O=c1nc(CNc2ccccc2)[nH]n1Cc1ccccc1`, with -31.6%; and `CCOc1ncccc1C(=O)N1CCCC(c2nncn2C)C1` (stereo unspecified), with -98.8%; and `CN1CCCc2cc(NC(=O)N3CCOC(C(N)=O)C3)ccc21` (stereo unspecified), with 68.5%.
Then `CCCC(=O)N1CCCC(Cn2cc(-c3ccc(F)cc3)nn2)C1` (stereo unspecified), with 1.24%.
Take `CC(C)N(C)C[C@H]1C[C@@H]2CN(Cc3ccco3)C[C@@H]2O1`: the INHIBITION was 8.74%.
As for `CCc1nnc2n1CCN(C(=O)c1cc(C)n(-c3ccccc3)c1C)C2`, the INHIBITION turned out to be 5.9%.
